Laboratory results from the supplement of paper PMC3334620.
Over roughly 33,000 sequences, “E-score (-0.5 to 0.5)” has its median near -0.032; the highest 2% begin near 0.36. What follows is part of a selection rich in the highest values, with near analogues and random picks from the rest.

These sequences were tested against T1, Sko1 (UniProt Q02100) (assay: PBM E-score (8-mer binding enrichment) (E-score (-0.5 to 0.5)); higher = stronger / more preferred TF binding). Conditions: protein concentration: 200 nM; construct: GST-full length.
T1 sequence: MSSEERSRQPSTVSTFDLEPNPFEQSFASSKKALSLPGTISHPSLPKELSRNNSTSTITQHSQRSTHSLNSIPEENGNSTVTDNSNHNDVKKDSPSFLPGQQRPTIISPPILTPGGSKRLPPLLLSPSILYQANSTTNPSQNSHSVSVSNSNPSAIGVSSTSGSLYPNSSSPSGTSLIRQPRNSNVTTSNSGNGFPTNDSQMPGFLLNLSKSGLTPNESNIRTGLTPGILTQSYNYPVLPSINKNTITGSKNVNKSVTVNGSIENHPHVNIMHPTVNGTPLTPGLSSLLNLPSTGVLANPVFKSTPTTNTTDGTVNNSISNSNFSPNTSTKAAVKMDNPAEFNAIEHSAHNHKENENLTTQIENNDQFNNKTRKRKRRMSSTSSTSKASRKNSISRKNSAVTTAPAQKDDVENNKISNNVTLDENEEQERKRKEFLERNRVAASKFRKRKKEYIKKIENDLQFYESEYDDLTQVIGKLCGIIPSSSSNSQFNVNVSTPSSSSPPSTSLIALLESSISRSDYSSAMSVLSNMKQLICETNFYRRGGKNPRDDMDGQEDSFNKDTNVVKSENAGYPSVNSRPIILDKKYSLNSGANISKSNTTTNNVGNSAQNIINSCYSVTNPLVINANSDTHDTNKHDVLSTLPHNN
Method: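 Universal 'all 10-mer' protein binding microarrays (Agilent AMADID 015681) probed with GST-tagged S. cerevisiae TFs (full-length or DBD) made by in vitro transcription/translation (PURExpress), about 100-200 nM. Bound TF was detected with fluorescent anti-GST. Each ungapped 8-mer (which stands for itself and its reverse complement) is scored by the PBM enrichment score (E-score), a modified Wilcoxon-Mann-Whitney statistic from -0.5 to +0.5, computed with the Universal PBM Analysis Suite. Scale: above 0.35 generally sequence-specific binding.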

Sequence	PBM E-score
CGTCGAAA	0.247
AATCTAAC	0.124
CTACGCGA	0.167
AACGACGA	0.166
ACGTGTAG	0.367
CACTGATG	0.0771
AGCGTAAG	0.0565
GAGCAGAC	-0.0861
ACAGTCTG	-0.171
CGTCAGGC	0.272
CTGGTCTC	-0.342
CACTGACC	-0.26
CAGGACCC	-0.221
GCCGTCAC	0.166
ATGCGTAA	0.437
AGACGTCA	0.484
GATCAAAA	0.0898
ACTGACGA	0.364
CCGCAACG	0.0186
AAAGCGGT	-0.0789
CATTGACA	-0.0852
ATCGGTGC	0.105
TATCGTCA	0.42
ACGTCGAT	0.432
CCGTAGCA	-0.064
GAACGTAA	0.428

Sequence	PBM E-score
ATGAAATG	-0.059
ATACGTGA	0.426
TATCAGCA	0.0232
ACGCACGC	0.316
GGCTACAA	-0.0783
AGGACGCC	-0.21
GAGACGGA	-0.0605
AATTTCAC	-0.0415
ATGTACGG	-0.046
AGTAATAG	0.264
CGTATTTA	0.419
CAGTATGC	-0.0805
ACCACAAA	0.0563
TGTTGCAA	0.131
CCATGACC	-0.0889
GGCTCACA	-0.118
GTTACAAA	0.213
ACTGGTTC	-0.132
CTAACTTA	0.00938
TCGTATAA	0.221
AAGACGGC	-0.219
CCGTCAGA	-0.0558
AGGTGATG	0.087
ACGGTCGG	-0.28
ACGTCGCC	0.327
CATCCTAA	0.173

Sequence	PBM E-score
TACGTGCA	0.423
AAACGTTG	0.112
ACACTACA	0.167
CACTTACC	0.109
ATGCAAAA	0.116
CAGGCAGC	-0.349
AGCTAATG	0.114
CGCTAGCG	-0.26
ACGTGCAA	0.35
ACGACGTC	0.367
AGGTTAAA	-0.104
CACGCAAG	0.3
ACGTATCT	0.419
CTGGCAAC	-0.23
CCCTACCA	-0.0655
CTGGCGTA	0.138
TCAGAGAA	0.00926
AGTCACCA	-0.269
ATAATACG	0.376
AGAGTCAT	-0.0362
ATGTATGA	0.288
CACATCAC	0.154
CAAATTAG	0.104
AGGTATGC	0.118
CGTCAACG	0.389
GCGTTTTA	0.125

Sequence	PBM E-score
GAAACACC	0.02
ATTCGTCA	0.464
GACCTCGC	-0.122
TACGTTCA	0.374
CGGGCTCC	-0.343
ACTCGCCT	-0.196
ACATCATG	0.393
CGCGTAGA	0.0669
GACGTCCC	0.217
GGTAATGA	0.115
CATGGTAG	-0.193
AGGGGAGC	-0.294
ATTTTACC	0.252
AACATTCC	0.0401
TGAAGACA	0.0964
CCTGGCGC	-0.133
ATAACCAT	0.057
CCGATTCC	-0.0807
AAGTATAT	0.118
CCGTCGAC	-0.145
ATTACGGA	0.287
GATCATAC	0.14
ACGTCCAA	0.288
AGCCGCAG	-0.223
ATGTGACG	0.44
GGACATAA	0.0688

Sequence	PBM E-score
AAAGCTTA	0.141
GTCTGCAC	-0.118
GTTACGTA	0.483
ATCGCCAA	-0.119
ATGTCGGC	-0.12
ATTATGTG	0.266
GATAGAGA	-0.084
CGTCATGC	0.469
AATGAGCG	0.0936
AGCGTCAA	0.166
CGTATGAA	0.361
CGCCGTGC	-0.189
CGCCTGAC	0.0438
AAGTACCT	-0.0422
AGACGTAC	0.395
CAACATTC	-0.167
CCGTATAG	-0.115
CTGCTGAC	0.0145
ACCACGAC	0.128
CCGTAATC	0.111
CATTACGA	0.398
GAAAATGC	0.0279
CGAACGTA	0.361
AGGTGACG	0.388
CACGATGG	-0.0649
ACGGAAAT	0.226

Sequence	PBM E-score
CATCATCA	0.361
AAGCACGT	0.389
TCCCAAAA	-0.048
ATTCCATG	-0.0675
GTATGCAA	0.177
AACTACGC	0.305
CTTGACGC	0.262
ATGTACGA	0.143
CATACGTA	0.485
TACGCAAA	0.415
ACTCGTCA	0.404
GTCATATA	0.373
GACGTGTA	0.374
GCGTAGCC	0.00349
GGTCATCA	0.207
GGAAATAC	0.148
ATCAGATC	-0.0621
AAACCGAG	-0.175
GACCAACA	0.17
CGAAACTC	-0.0389
TACGGCTA	-0.0295
ATACGTAT	0.487
CGTAAAAG	0.288
CGCGTCAG	0.222
GCAGAACC	-0.16
CCTGCGTC	0.122

Sequence	PBM E-score
GGACCATA	-0.148
CTCGTAAG	0.243
CCTACGTC	0.427
CACGTGTC	0.357
GCGTGTAC	0.227
AGAACGGG	-0.124
AGACGCAA	0.258
TACACTAA	-0.0348
ATGCTAAT	0.209
GAGAACCA	-0.127
ACGTACTC	0.432
CTTCGTTA	0.161
AAATACGT	0.463
CATTACAC	0.198
CCATTACA	0.089
ACATTCTA	0.293
GCACTGCA	0.0142
GAAACGCC	0.145
AAGTACGT	0.44
AGTCGTTA	0.0683
ACGTAAGT	0.465
CCGTAGCG	-0.239
AGGTACTC	-0.109
CCGCCATA	-0.182
ACGCAACT	0.355
CGAAGAAG	0.0371

Sequence	PBM E-score
ACCATACT	-0.0266
CCGTAATA	0.288
AAGAAAAG	-0.011
GGTGACGA	0.422
GACGTTGA	0.269
AACGTCCT	0.0619
GGGATAGA	-0.0751
CTCGCGTA	0.212
AGCATAGA	-0.0737
GGCTTGTA	-0.158
ACGTTCGA	0.248
CGTCATCA	0.489
AACGTCGA	0.281
CTGGTTAC	-0.00958
CATTGAGG	-0.021
TGCGTAAA	0.404
TCGTCAGA	0.307
ACGTTCTG	0.256
CGTCATAC	0.486
CACCTGTC	-0.232
ATACGTGC	0.406
ATGCGTTA	0.247
GTAGAGGA	-0.194
CCGCTCCG	-0.269
GCAAGTCA	0.00337
CCGTGACA	-0.14

Sequence	PBM E-score
CGTGACAA	0.188
CATACTCA	0.0384
GGCCCTAA	-0.259
AGTTGCCC	-0.107
ACGCAAGC	0.327
CTACGAAA	0.214
GGGTCAGA	-0.219
CCTATTTC	0.0978
CCGAGATC	-0.237
ACCGCTTA	-0.00218
AGTCAGAG	-0.142
GCGTCACA	0.406
AGTGATGA	0.21
ACGTCACA	0.481
CTGTACCC	-0.24
ATACGTTG	0.391
GCGCCATA	0.0343
GTTGCGTA	0.422
